A selection: hits, their analogues and other compounds. The true share with any hit is near 3.2%.
TRb-SRC2 inh – inhibitors of human thyroid hormone receptor beta-SRC2 interaction | AID 1469 | TRbeta-SRC2 peptide binding, fluorescence polarization; receptor liganded with 1 µM T3 | hit rate 0.065% among 280,000 | Potency, µM (series often up to 106 µM), without a hit: at the highest dose activity change, negative = inhibition, usual class: inhibitors;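 note: plate controls were bound peptide for no effect and peptide without receptor for full effect; nearly all actives have a fitted effect of over 50% in size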
Target sequence (P10828 whole entry, looked up): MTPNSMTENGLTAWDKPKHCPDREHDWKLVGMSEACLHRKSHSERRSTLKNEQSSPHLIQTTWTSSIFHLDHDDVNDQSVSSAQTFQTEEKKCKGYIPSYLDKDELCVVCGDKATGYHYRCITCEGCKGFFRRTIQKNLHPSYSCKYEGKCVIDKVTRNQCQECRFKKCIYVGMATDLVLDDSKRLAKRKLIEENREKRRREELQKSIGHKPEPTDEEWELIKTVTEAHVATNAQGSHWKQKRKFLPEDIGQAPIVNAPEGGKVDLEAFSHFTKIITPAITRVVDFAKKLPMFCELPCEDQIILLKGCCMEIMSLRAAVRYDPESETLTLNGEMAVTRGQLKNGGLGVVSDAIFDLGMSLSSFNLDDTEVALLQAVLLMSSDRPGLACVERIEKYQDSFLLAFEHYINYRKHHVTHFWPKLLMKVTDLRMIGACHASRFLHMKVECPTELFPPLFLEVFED
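Each compound concentration gave % activity, normalized to unbound and bound Texas Red SRC2 controls, from polarization read after 5 hr ambient incubation with T3-loaded human TRb LBD.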
RGS12 GoLoco inh – RGS12 GoLoco-Gai1 interaction inhibition | P63096 | Gai1:RGS12 GoLoco peptide FP, rhodamine, 10 min | Potency, µM (series often up to 61.6 µM), for inactives: at the highest dose activity, negative = inhibition, usual class: inhibitors | hit rate 0.44% among 230,000 | AID 880; active = well fitted inhibition curve with a large enough effect, not every such curve was filed as active; inactive = no such curve, though single readings can be large or run the other way; note: nearly all actives have a fitted effect of over 30% in size
TexasRed fluor – Texas Red fluorescence interference in TRb-SRC2 counter-screen; AID 1479; hit rate 0.29% among 280,000; Potency, µM (doses to about 106 µM), for the others: at the top dose fluorescence change, negative = quenching; TRb/SRC2 Texas Red total fluorescence interference; active = well fitted curve in either direction with a large enough effect; inconclusive = small, poorly fitted or top-dose-only effect
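Human TRb ligand-binding domain at 0.6 uM with 20 nM Texas Red SRC2 peptide in Tris buffer containing 1 uM T3 and 5% DMSO, incubated with compound 5 h at ambient temperature. Total fluorescence (555/632 nm) calculated as parallel + 2 × perpendicular.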
Tau fibril FP – inhibitors of human tau fibril formation. P10636. K18 P301L tau heparin fibrillization, Alexa594 FP, 6 h. Potency, µM (doses to about 57.7 µM), inactives show top-dose activity, negative = inhibition, most hits filed as inhibitors. hit rate 0.39% among 280,000. AID 1468; note: nearly all actives have a fitted effect of over 55% in size
Target sequence (P10636 561-689 P618L limits assumed): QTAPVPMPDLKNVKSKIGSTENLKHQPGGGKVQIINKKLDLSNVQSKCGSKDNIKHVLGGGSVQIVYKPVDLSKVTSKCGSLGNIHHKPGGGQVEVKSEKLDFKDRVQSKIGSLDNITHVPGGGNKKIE
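Compound effects on tau fibrillization are measured by Alexa 594 fluorescence polarization (ex 555, em 632 nm). K18 P301L tau is used at 15 uM with 0.24 uM labeled tracer, and 20 uM heparin induces aggregation over 6 hr at 37 C.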
Tau fluor cs – counter-screen for tau fibril formation inhibitors | tau K18 P301L Alexa594 fluorescence, heparin fibrillization | Potency, µM (highest dose often 57.7 µM), for inactives: at the highest dose activity change, negative = decrease | hit rate 0.93% among 280,000; note: nearly all actives have a fitted effect of over 55% in size
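Human tau K18 P301L (15 uM unlabeled, 0.24 uM Alexa 594-labeled) in 100 mM sodium acetate pH 7 with 20 uM heparin, 6 hr at 37 C. ThT 30 uM added, 1 hr ambient; Alexa 594 FP and total fluorescence read at 555/632 nm.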
Tau fibril ThT – tau fibrillization inhibition (ThT binding); recombinant tau K18 P301L (four-repeat tau fragment), heparin-induced fibrillization, ThT fluorescence; Potency, µM (top dose mostly 57.4 µM), inactives show at the highest dose activity, negative = inhibition, hits mostly inhibitors; hit rate 2.1% among 270,000; note: nearly all actives have a fitted effect of over 55% in size
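Recombinant human tau K18 fragment […] carrying P301L, 15 uM unlabeled plus 0.24 uM Alexa 594-labeled, was fibrillized with 20 uM heparin in 100 mM sodium acetate pH 7 for 6 hr at 37 C; 30 uM ThT fluorescence read after 1 hr.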
The depositor's hits bear a star; ? = inconclusive; · = not tested or not shown; [ ] = remark or other dose. Unless noted, calls come from the whole dose curve; as a rule, active = well fitted curve in the direction sought with a large enough effect; inconclusive = small, poorly fitted or top-dose-only effect, or another doubt; inactive = no such curve, though single readings can be large; an effect the other way counts as inactive or inconclusive. Unless noted, % is set by controls: 0 for no effect and ±100 for the full control effect; potency is the fitted concentration of half-maximal effect.

SMILES	TRb-SRC2 inh	RGS12 GoLoco inh	TexasRed fluor	Tau fibril FP	Tau fluor cs	Tau fibril ThT
Cc1ccccc1NC(=S)NC(NC(=O)COc1ccccc1)C(Cl)(Cl)Cl (configuration not stated)	0%	·	-5%	?	-19%	14µM*
O=C(Nc1cccc(S(=O)(=O)N2CCOCC2)c1)c1cn(-c2ccccc2)nc1-c1ccc(F)cc1	3%	-1%	2%	?	-30%	-4%
COCc1cc(C)nc(OCC(=O)N/N=C/c2ccc(-c3cc([N+](=O)[O-])ccc3C)o2)c1C#N	1%	-8%	-4%	1%	?	-20%
CCOc1ccc(-c2nc(CSCC(=O)NCCc3ccccc3)c(C)o2)cc1	1%	·	0%	6%	-5%	?
CC(C)NC(=O)[C@H]1C[C@@H]1[C@H](NC(=O)OCc1ccccc1)c1ccccc1	-4%	2%	-6%	-1%	1%	0%
COc1cc([C@@H]2c3cc4c(cc3C(OC3OC5COC(C)OC5C(O)C3O)C3COC(=O)[C@@H]32)OCO4)cc(OC)c1O (some centres not stated)	-7%	-1%	-1%	-4%	-4%	-6%
O=C1/C(=C\c2ccco2)SC(=S)N1c1ccccc1	10%	70%	?	?	?	25µM*
CN(C)Cc1ccccc1-c1cc(NCc2cccs2)ncn1	·	4%	·	·	·	·
CCC/C(C)=N/NC(=O)c1ccccc1O	15%	8%	-7%	1%	5%	-6%
CC1(C)CC(N)CC(C)(CN)C1 (configuration not stated)	-2%[201 µM]	·	-2%[201 µM]	·	·	·
Cc1cc(N2CCCCC2)nc2ccc(NC(=O)c3cccc(Cl)c3)cc12	-5%	·	-3%	?	14µM*[quencher]	10µM*
CCCCCCC(=O)Nc1nc(C)c(-c2csc(Nc3cc(Cl)ccc3C)n2)s1	-1%	25%	-3%	11%	?	?
CCCCC(=O)N/N=C/c1ccc(-c2ccc([N+](=O)[O-])cc2)o1	-5%	25%	-3%	9%	?	4.5µM*
O=C(Cc1ccccc1)NCC(=O)OCC(=O)c1ccc([N+](=O)[O-])cc1	-7%	7%	3%	?	-8%	?
O=c1ccc(N=Nc2ccccc2)ccc1O	-2%	3%	-4%	-3%	?	4.5µM*
COCCNC(=O)COc1ccc(OCCNC[C@H](O)COc2ccccc2)cc1	-2%	-3%	0%	6%	0%	3%
CN(C)c1nc(C=C(C#N)C#N)c(Cl)n1-c1ccc(F)cc1	1%	3%	-1%	?	-29%	14µM*
CCCCCN(CCCCC)C(=O)[C@H](CCC(=O)O)NC(=O)c1ccc(Cl)c(Cl)c1	1%[53 µM]	5%[21.6 µM]	-3%[53 µM]	·	·	·
COc1cc(O)ccc1-c1nc2ccc(Br)cn2c1Nc1ccccc1C	-2%	·	-3%	2%	?	-6%
COC(=O)c1cc(NC(=O)c2cc(-c3ccccc3Cl)oc2C(F)(F)F)ccc1N1CCOCC1	10%	3%	0%	?	13µM*[quencher]	·
Cc1ccc(N=Nc2c(N)nn(-c3ccccc3)c2N)cc1	1%	12%	-2%	-6%	?	4.5µM*
O=C(/C=C/c1ccccc1Cl)c1ccc(O)cc1	2%	1%	-3%	-4%	-18%	?
Cc1ccc(Cn2c(=O)c3ccccc3n3c(-c4cccc(O)c4)nnc23)cc1	5%	·	-1%	3%	-13%	-4%
Nc1nc2ccc(S(=O)(=O)N3CCCCC3)cc2s1	6%	-8%	-1%	?	-23%	32µM*
Cc1cc(=O)c2c(O)c3c(O)cc(=O)c4c3c3c(cc(O)c1c23)C(C)(C)C=4O	-7%	0.63µM*	?	-13%	?	8.9µM*
SMILES	TRb-SRC2 inh	RGS12 GoLoco inh	TexasRed fluor	Tau fibril FP	Tau fluor cs	Tau fibril ThT
O=C(Nc1ccccc1)Nc1ccc(Br)c(Cl)c1	2%	0%	3%	14µM*	?	?
O=C(Nc1ccc(Cl)cc1)NC1CCCc2ccccc21 (configuration not stated)	-16%	4%	-3%	-15%	-15%	-8%
C=C(C(=O)c1ccccc1)C(C)C(=C)C(=O)c1ccccc1	-11%	1%	2%	-20%	-14%	28µM*
O=C(ONc1ccc(N=NC(=O)c2ccccc2O)cc1)c1ccccc1	0%	-2%	0%	1%	?	4.5µM*
CN1/C(=C\C=C2/C(=O)Oc3ccccc3C2=O)C(C)(C)c2ccccc21	2%	-186%	-1%	13%	?	?
Cc1n[nH]c(=O)nc1Nc1ccc(O)cc1	1%	-8%	-3%	-9%	-17%	-18%
CC[C@H](C)[C@@H]1NC(=O)c2cc([N+](=O)[O-])cc(I)c2NCC[C@@H](C(N)=O)NC(=O)[C@H](CCCN=C(N)N)NC1=O	-9%	-4%	-1%	-7%	-9%	-11%
Cc1ccc(NC(=S)N/N=C/c2c(C)[nH]c3ccccc23)cc1	4%	1%	-2%	9%	14µM*[quencher]	?
COC(=O)c1c(-c2cccs2)csc1NC(=O)c1ccc(C(C)C)cc1	-10%	·	0%	?	-19%	?
CCCc1cc(C(=O)Cc2nc3ccccc3s2)c(O)cc1O	-2%	2%	-2%	0%	20µM*[quencher]	25µM*
COc1ccc(S(=O)(=O)Cc2ccc(C(=O)NC3CC3)o2)cc1	2%	-9%	3%	-1%	0%	-4%
CC(C)(C)OC(=O)N[C@@H](Cc1ccccc1)c1nnc(S(=O)(=O)Cc2ccccc2)o1	-10%	18µM*	-3%	-9%	3%	-4%
N#CC(C#N)=C1C=CC=CN1/C(=C\c1ccco1)C(=O)c1ccc(Cl)cc1	12%	-9%	-10%	28µM*	?	22µM*
O=C(Oc1cccc(C(=S)N2CCOCC2)c1)c1cc([N+](=O)[O-])cc([N+](=O)[O-])c1	-4%	-1%	-1%	-1%	20µM*[quencher]	?
CCOC(=O)c1cc2c(ccn2C)n1CC(=O)Nc1ccc(F)cc1	0%	18%	-10%	?	?	28µM*
COc1ccc(N=C2S/C(=C\c3ccc(N4CCOCC4)o3)C(=O)N2CCc2c[nH]c3ccccc23)cc1	0%	219%	-3%	6%	?	14µM*
COc1ccc(C=Nc2c(O)ccc3ccccc23)cc1OC	·	32%[14.2 µM]	·	·	·	·
CSc1nncc(/C(C)=N\Nc2ccccc2)n1	-1%	-8%	1%	-3%	-8%	2.8µM*
CCSCCCC(=O)O	·	-6%[14.2 µM]	·	·	·	·
CN1C(=O)C(Cl)(Cl)C(=O)c2ccccc21	-3%	-5%	-3%	7.1µM*	-20%	4µM*
CSc1cccc(NC(=O)C2CCN(S(=O)(=O)c3ccc4[nH]c5c(c4c3)CCCCC5)CC2)c1	-2%	·	-2%	-5%	?	6%
O=[N+]([O-])c1cccc(-c2nc3ccc([N+](=O)[O-])cc3[nH]2)c1	8%	39%	-1%	12%	?	?
Cc1c(C(=O)OC(C)C)sc(NC(=O)C2c3ccccc3Oc3ccccc32)c1C(=O)OC(C)C	0%	·	2%	?	-10%	6%
COc1cc(OC)c(OC)cc1/C=C/c1nc2cc3ccccc3cc2c(=O)n1-c1ccc(F)cc1F	-4%	·	-2%	?	?	?
CCOC(=O)N1CCN(S(=O)(=O)c2ccc(C(=O)NNc3nc4c(C)cccc4s3)cc2)CC1	1%	3%	-1%	?	?	20µM*
